The values below come from PubChem BioAssay (NCATS).

Test [1] in a line: Cell Viability - Jurkat (AID 426;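 active means dose-dependent loss of cell ATP signal giving a full or clear fitted curve, ranked by lower potency value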; further: potency means the concentration at half of the fitted maximal effect). Particulars: qHTS. In short, it runs like this: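 Cells of the human T-cell leukemia line Jurkat (E6-1) are seeded at 5000 per well, treated with compound across a concentration range for 40 hours at 37 °C, then lysed with CellTiter-Glo; luminescence reports ATP.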
In general terms: qHTS replaces the single test concentration by a dilution series.

Test [2] in a line: Cell Viability - Hek293 (AID 427;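 active means compounds whose dose-response curve shows a full or clear partial loss of cell viability, called from curve shape rather than a numeric limit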;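 further: potency means the concentration at half of the fitted maximal effect; cells exposed to compound for 40 hours at 37 °C before reading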). The following applies: qHTS. Summed up: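 AC50 values derive from Hill-modelled concentration-response of ATP-based luminescence, normalized between DMSO-only and 100 uM tamoxifen controls. Cells were exposed in complete culture medium for 40 hr at 37 °C before detection.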
Test [3] concerns the target Mitogen-activated protein kinase 10 (Mus musculus) (UniProt Q61831). Kind of test: JNK3 AlphaScreen Assay (AID 530; active means well fitted curve in either direction with a large enough effect, not every such curve was filed as active;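 further: kinase came from lysate of stimulated human HepG2 cells; signal reports phosphorylation of biotinylated GST-cJun 1-79 at Ser73 with 10 µM ATP; on the % scale 0 is the no-effect control and ±100 the full control effect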). Summed up: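 qHTS titrations with 15 min compound pre-incubation before adding ATP (10 uM final). Read-out: AlphaScreen of Ser73-phosphorylated biotin-GST-cJun using HepG2 lysate JNK3 activated by IL-1β and TNFα.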
A general note: In Alpha technology, singlet oxygen from a donor bead excites a nearby acceptor bead.

Test [4] in a line: Cell Viability - NIH 3T3 (AID 541).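 Further: plate controls were DMSO alone for no effect and tamoxifen positive control for full effect; nearly all actives have a fitted effect of over 25% in size.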 The following applies: NIH 3T3 cell viability, qHTS; activity change, negative = cytotoxicity: at 92.2 µM (top of the series). Summed up: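 Cells seeded at 1000/well, rested 5 hr at 37 °C, then dosed and incubated 40 hr at 37 °C. CellTiter-Glo added, 20 min room temperature, luminescence read. AC50 by Hill fit.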
The nature of test [5]: Cell Viability - H-4-II-E (AID 543). Further: on the % scale 0 is the no-effect control and ±100 the full control effect; nearly all actives have a fitted effect of over 35% in size. In short, it runs like this:
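Cells seeded at 1500 per well and rested 5 hr; compounds added; 40 hr incubation at 37 °C; CellTiter-Glo added, 20 min at room temperature; luminescence read. Hill-equation fits gave AC50.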

A short description of test [6]: Cellular Toxicity (caspase-3) NIH 3T3 (AID 666).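 Further: caspase signal read after 16 h compound exposure; 0% = DMSO basal and 100% = 100 µM tamoxifen stimulation.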 Summed up:
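Cells were plated at 1000 per well and incubated 5 hr at 37°C, then compound was added for 16 hr. Caspase-Glo 3/7 reagent followed for 20 min at room temperature before luminescence was read.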

Test [7] can be described thus: Cell Viability - LYMP2-004 (AID 966).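 Further: plate controls were DMSO only for no effect and tetraoctylammonium bromide control for full effect; nearly all actives have a fitted effect of over 65% in size.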 Summed up:
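qHTS cytotoxicity: human lymphoblastoid line, 24 hr compound treatment, 37 C, complete medium. Viability read as cellular ATP via luciferase luminescence; tetraoctylammonium bromide served as positive control.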

A short description of test [8]: Cell Viability - LYMP2-019 (AID 973).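 Further: 0% = DMSO alone and full effect = 92 µM tetraoctylammonium bromide; nearly all actives have a fitted effect of over 55% in size.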 In short, it runs like this: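 Cytotoxicity is scored as a concentration-dependent drop in cellular ATP after cells (2500/well) receive compound for 24 hr at 37 C. Tetraoctylammonium bromide serves as positive control.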
Test [9] in a line: Cell Viability - LYMP2-021 (AID 974).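 Further: compound exposure lasts 24 hours at 37 °C; on the % scale 0 is the no-effect control and ±100 the full control effect; nearly all actives have a fitted effect of over 55% in size.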 Summed up: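 Loss of cellular ATP, measured with a luciferase-based CellTiter-Glo readout, serves as the toxicity signal in human lymphoblastoid cells treated for 24 hours at 37 C. Potency is reported as AC50 from a standard Hill model.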
The nature of test [10]: Cell Viability - LYMP2-023 (AID 975).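 Further: cellular ATP measured by luciferase luminescence as viability proxy; plate controls were DMSO only for no effect and 92 µM tetraoctylammonium bromide control for full effect; nearly all actives have a fitted effect of over 55% in size.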 Summed up:
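Steps: seed 2500 human lymphoblastoid cells per well, incubate 5 hr at 37 C, add compound for 24 hr at 37 C, add CellTiter-Glo, hold 30 min at room temperature, read luminescence. AC50 derived by Hill modelling.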

Test [11] is described as follows: Cell Viability - LYMP2-002 (AID 977).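 Further: compound exposure lasted 24 h at 37 °C; plate controls were DMSO only for no effect and 92 µM tetraoctylammonium bromide for full effect.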 In short, it runs like this:
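Human lymphoblastoid cells (2500/well) in complete medium were preincubated 5 hr at 37 C, then exposed to compounds for 24 hr at 37 C. Intracellular ATP was read by CellTiter-Glo luminescence; AC50 came from Hill-equation concentration-response fits.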

Test [12] is described as follows: Cell Viability - LYMP2-007 (AID 979).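 Further: cells exposed to compound for 24 h before reading; 0% = DMSO only and the negative end = 92 µM tetraoctylammonium bromide; nearly all actives have a fitted effect of over 60% in size.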 Summed up:
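Cells are seeded at 2500 per well and rested 5 hr. Compounds are then added over a concentration series for 24 hr at 37 C. CellTiter-Glo is added for 30 min at room temperature before luminescence reading.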

A short description of test [13]: Cell Viability - LYMP2-014 (AID 983).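 Further: plate controls were DMSO only for no effect and 92 µM tetraoctylammonium bromide for full effect; nearly all actives have a fitted effect of over 50% in size.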 In short, it runs like this:
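Cells are plated at 2500/well and left 5 hr at 37 C. Compounds are added across a concentration range and incubated 24 hr at 37 C in complete medium. CellTiter-Glo is added, and luminescence is read after 30 min at room temperature.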

Test [14] can be described thus: Cell Viability - LYMP2-018 (AID 985).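 Further: compound exposure lasted 24 hr at 37 °C; plate controls were DMSO only for no effect and tetraoctylammonium bromide at 92 µM for full effect; nearly all actives have a fitted effect of over 50% in size.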 In short, it runs like this:
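Seed 2500 lymphoblastoid cells per well, incubate 5 hr at 37 C, add compound and incubate 24 hr at 37 C, add CellTiter-Glo, wait 30 min at room temperature, then read luminescence.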

A short description of test [15]: Cell Viability - LYMP2-020 (AID 986).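 Further: plate controls were DMSO only for no effect and tetraoctylammonium bromide at 92 µM for full effect; nearly all actives have a fitted effect of over 55% in size.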 In short, it runs like this: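 Seed 2500 cells per well and incubate 5 hr at 37 C. Add compounds at a concentration series and incubate 24 hr at 37 C. Add CellTiter-Glo, wait 30 min at RT, read luminescence, and fit a Hill curve for AC50.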
Test [16] can be described thus: Cell Viability - LYMP2-022 (AID 987). In short, it runs like this: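 Cells were seeded at 2500 per well, rested 5 hr at 37 C, and treated with titrated compounds for 24 hr at 37 C. Cellular ATP was then quantified by luciferase luminescence, and AC50 values were derived from Hill-modelled concentration-response curves.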
Test [17] can be described thus: Cell Viability - LYMP2-026 (AID 989). Further: on the % scale 0 is the no-effect control and ±100 the full control effect; nearly all actives have a fitted effect of over 50% in size. Summed up:
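Cells are seeded at 2500 per well and held 5 hr at 37 C. Compounds are added in concentration series for 24 hr, then CellTiter-Glo reagent is applied and luminescence read.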

The nature of test [18]: qHTS assay for small molecule agonists of retinoid X receptor alpha signaling (AID 588544). Particulars: HEK293T RXRa-UAS-bla, beta-lactamase reporter, 18 h; 530 nm emission.
Test [19] is described as follows: qHTS assay for small molecule antagonists of retinoid X receptor alpha signaling (AID 588546).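 Further: cells stimulated with 9-cis-retinoic acid as agonist; on the % scale 0 is the no-effect control and ±100 the full control effect.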 The following applies: HEK293T RXRa-UAS-bla, beta-lactamase ratio, antagonist mode; measured here: W530 green channel, cytotoxicity proxy. Summed up: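 Beta-lactamase reporter inhibition, read as CCF4 fluorescence ratio (ex 405, em 460/530 nm) after 2 h at RT. HEK293T UAS-bla cells, 2500/well, were stimulated with 9-cis-RA at 500 or 100 nM final alongside test compound for 18 h at 37 C.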

Test [20] concerns the target Voltage-gated inwardly rectifying potassium channel KCNH2 (Homo sapiens) (UniProt Q12809). The experiment in a line: qHTS Assay for Small Molecule Inhibitors of the Human hERG Channel Activity (AID 588834).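 Further: U2OS cells transduced with hERG by BacMam; top concentration of the series differs between compounds; on the % scale 0 is the no-effect control and ±100 the full control effect; lower thallium flux fluorescence means stronger hERG block; nearly all actives have a fitted effect of over 50% in size.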 Summed up: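 Cells were infected with hERG-BacMam virus for 4 hrs at room temperature, grown overnight, then seeded at 2000/well. After dye loading and roughly 10 min compound treatment, thallium influx was triggered and fluorescence recorded.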

Several values for one entry are separate records, joined by “and”; a condition that tells them apart may be missing. Equal values may be shown once. Results filed as inconclusive are left out. Activity calls are given as the source filed them. Unless noted, the call rests on the fitted dose curve; in most records, active means well fitted curve in the direction sought with a large enough effect; inconclusive means small, poorly fitted or top-dose-only effect, or another doubt; inactive means no such curve, though single readings can be large; an effect the other way counts as inactive or inconclusive. Some results are limits rather than exact numbers.

Chain of Voltage-gated inwardly rectifying potassium channel KCNH2 (Homo sapiens) (Q12809 whole entry, looked up): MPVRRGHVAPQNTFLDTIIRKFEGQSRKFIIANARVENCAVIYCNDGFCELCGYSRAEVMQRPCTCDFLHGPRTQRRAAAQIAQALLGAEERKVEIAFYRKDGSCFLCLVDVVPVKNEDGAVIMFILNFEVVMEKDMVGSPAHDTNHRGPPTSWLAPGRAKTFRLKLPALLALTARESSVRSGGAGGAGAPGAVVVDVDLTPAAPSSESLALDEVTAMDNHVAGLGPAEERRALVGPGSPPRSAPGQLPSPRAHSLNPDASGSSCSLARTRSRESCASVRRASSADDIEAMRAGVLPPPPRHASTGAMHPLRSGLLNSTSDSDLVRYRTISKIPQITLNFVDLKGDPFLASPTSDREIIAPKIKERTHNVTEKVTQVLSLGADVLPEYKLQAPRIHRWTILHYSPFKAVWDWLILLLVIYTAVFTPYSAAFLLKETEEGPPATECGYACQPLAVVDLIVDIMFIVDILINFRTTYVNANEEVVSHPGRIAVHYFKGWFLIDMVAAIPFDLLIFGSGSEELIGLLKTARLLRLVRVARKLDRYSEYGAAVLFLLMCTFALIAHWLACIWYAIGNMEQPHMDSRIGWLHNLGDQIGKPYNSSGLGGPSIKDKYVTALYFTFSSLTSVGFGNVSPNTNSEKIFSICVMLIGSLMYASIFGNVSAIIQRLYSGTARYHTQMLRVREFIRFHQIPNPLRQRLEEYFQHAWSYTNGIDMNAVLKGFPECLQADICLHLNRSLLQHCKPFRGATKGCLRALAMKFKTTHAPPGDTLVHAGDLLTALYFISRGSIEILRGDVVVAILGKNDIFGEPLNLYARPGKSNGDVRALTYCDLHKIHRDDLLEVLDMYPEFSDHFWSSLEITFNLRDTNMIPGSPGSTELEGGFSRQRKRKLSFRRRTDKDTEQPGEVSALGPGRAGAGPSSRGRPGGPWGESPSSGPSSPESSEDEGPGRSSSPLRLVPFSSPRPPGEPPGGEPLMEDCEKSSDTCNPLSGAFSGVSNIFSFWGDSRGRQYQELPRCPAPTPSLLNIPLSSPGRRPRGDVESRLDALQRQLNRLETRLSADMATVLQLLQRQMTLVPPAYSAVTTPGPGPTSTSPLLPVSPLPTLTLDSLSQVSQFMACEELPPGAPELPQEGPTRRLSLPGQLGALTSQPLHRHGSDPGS

For `O=[N+]([O-])c1cccc2ccccc12`, the Potency in [1] and in [2] was > 92 µM (inactive) in each case. The call in [3] and in test [6] was inactive. Besides, the activity change, negative = cytotoxicity in [4] is 3.57% (inactive). Also, the Potency result in [5], in [7], in [8], in test [9], in test [10] and in [11] was “inactive” in each case. The Potency result in test [12], in test [13], in test [14], in [15], in test [16] and in [17] was “inactive” throughout. Also, the Potency result in test [20] was “inactive”. For the same compound, the max response in [18] is -3.41% and -2.17%; in [19], -1.12% and -4.23%.

For `CCOc1ccc(N)cc1`, the Potency in test [1] and in test [2] was > 92 µM (inactive) throughout. Further, the result in test [3] and in test [6] was inactive. For the same compound, the activity change, negative = cytotoxicity in test [4] was -11.8% (inactive). Moreover, the Potency entry in [5], in test [7], in [8], in test [9], in [10] and in [11] was “inactive” throughout. Further, the Potency result in test [12], in [13], in [14], in [15], in [16] and in test [17] was “inactive” throughout. Moreover, the Potency entry in test [20] is “inactive”. The max response in [18] was -1.09%; in test [19], -4.66%.

As for `C=C(C)C(=O)OCC1CO1` (stereo unspecified), the Potency in test [1] and in test [2] was > 92 µM (inactive) in each case. Further, the result in test [3] and in [6] was inactive. In addition, the activity change, negative = cytotoxicity in [4] is -17.7% (inactive). Also, the Potency result in [5], in test [7], in test [8], in test [9], in test [10] and in [11] was “inactive” in each case. Moreover, the Potency result in test [12], in test [13], in test [14], in test [15], in [16] and in [17] was “inactive” throughout. Moreover, the Potency entry in [20] was “inactive”. The max response is -10.2% in [18] and -2.75% in test [19].

Consider `ClC(Cl)(Cl)c1ccccc1`, for which the Potency in test [1] and in test [2] was > 92 µM (inactive) in each case. Besides, the outcome in test [3] and in [6] was inactive. The activity change, negative = cytotoxicity in test [4] was -19.1% (inactive) and -4.39% (inactive). Besides, the Potency entry in [5], in [7], in test [8], in test [9], in [10] and in test [11] was “inactive” throughout. Besides, the Potency entry in test [12], in test [13], in [14], in [15], in [16] and in test [17] was “inactive” in each case. Besides, the Potency result in test [20] was “inactive”. The max response in test [18] is 2.72% and -9.44%; in [19] it was -5.33% and -1.27%.

As for `ClC(Cl)=C(Cl)Cl`, the Potency in test [1] and in test [2] was > 92 µM (inactive) in each case. Further, the call in test [3] and in test [6] was inactive. Further, the activity change, negative = cytotoxicity in test [4] was -22.9% (inactive) and 3.64% (inactive). The Potency entry in test [5], in test [7], in test [8], in [9], in [10] and in test [11] was “inactive” throughout. The Potency entry in test [12], in test [13], in test [14], in test [15], in test [16] and in test [17] was “inactive” each time. Moreover, in test [20], the Potency entry is “inactive”. Also, the max response was 4.54% and -3.27% in [18]; -6.82% and -0.572% in test [19].

Regarding `C=C(C)C#N`, the Potency in [1] and in test [2] was > 92 µM (inactive) each time. Also, the result in test [3] and in test [6] was inactive. In test [4], the activity change, negative = cytotoxicity was -26.6% (inactive). Also, the Potency entry in test [5], in test [7], in test [10], in test [11], in [12] and in test [13] was “inactive” each time. The Potency entry in test [14], in test [15] and in [20] was “inactive” in each case. The max response is 5.57% and -6.47% in [18]; 2.43% and -11.4% in test [19].
